Results reported in the supplement of paper PMC9694430.

Key:
Test in all cases: thermal shift delta Tm vs DMSO control; higher = stronger stabilization (binding)
Details in all cases: 12.5 µM; protein concentration 2 µM
LOC_OS04G57630-cb004 = tested on: LOC_OS04G57630-cb004
How it was run: (§1)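 Compounds dissolved in DMSO were added to purified rice kinase domain constructs, which had been expressed in E. coli, for differential scanning fluorimetry. Each well held 19.5 μl of 2 μM kinase in 100 mM potassium phosphate pH 7.5, 150 mM NaCl, 10% glycerol and 5 × SYPRO Orange. Fluorescence was followed from 25°C to 95°C at a rate of 0.05°C/s. Shifts in Boltzmann-fitted melting temperature are triplicate means relative to DMSO-only protein.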

LOC_OS05G07850-cb002 = tested on: LOC_OS05G07850-cb002
How it was run: as §1

LOC_OS05G16824-cb004 = tested on: LOC_OS05G16824-cb004
How it was run: as §1

LOC_OS05G28520-cb001 = tested on: LOC_OS05G28520-cb001
How it was run: as §1

LOC_OS05G30820-cb001 = tested on: LOC_OS05G30820-cb001
How it was run: as §1

LOC_OS05G43570-cb004 = tested on: LOC_OS05G43570-cb004
How it was run: as §1

LOC_OS06G16330-cb003 = tested on: LOC_OS06G16330-cb003
Chain of LOC_OS06G16330-cb003 (as listed by the source): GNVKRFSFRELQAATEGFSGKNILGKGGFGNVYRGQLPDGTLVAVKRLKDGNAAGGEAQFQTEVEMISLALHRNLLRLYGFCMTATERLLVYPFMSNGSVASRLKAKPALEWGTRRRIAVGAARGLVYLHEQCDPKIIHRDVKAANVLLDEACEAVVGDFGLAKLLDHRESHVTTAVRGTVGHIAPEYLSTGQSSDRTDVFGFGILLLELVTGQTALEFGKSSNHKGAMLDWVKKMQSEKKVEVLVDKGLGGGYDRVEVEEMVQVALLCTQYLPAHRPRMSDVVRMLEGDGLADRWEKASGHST
How it was run: as §1

LOC_OS06G22820-cb001 = tested on: T1, LOC_OS06G22820-cb001
T1 sequence (whole entry): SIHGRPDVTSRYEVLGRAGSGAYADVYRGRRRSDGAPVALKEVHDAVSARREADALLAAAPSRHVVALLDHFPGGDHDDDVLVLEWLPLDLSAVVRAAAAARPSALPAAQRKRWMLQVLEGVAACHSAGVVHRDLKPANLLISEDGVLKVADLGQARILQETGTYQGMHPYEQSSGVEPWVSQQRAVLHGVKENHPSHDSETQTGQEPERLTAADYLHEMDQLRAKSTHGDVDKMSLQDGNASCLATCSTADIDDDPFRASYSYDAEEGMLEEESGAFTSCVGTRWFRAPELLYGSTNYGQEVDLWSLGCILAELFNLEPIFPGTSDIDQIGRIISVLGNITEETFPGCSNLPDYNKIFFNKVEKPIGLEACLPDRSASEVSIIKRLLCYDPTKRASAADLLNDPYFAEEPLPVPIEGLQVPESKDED
How it was run: as §1

LOC_OS07G06570-cb004 = tested on: LOC_OS07G06570-cb004
How it was run: as §1

LOC_OS07G07230-cb001 = tested on: LOC_OS07G07230-cb001
How it was run: as §1

Structure (SMILES)	thermal shift delta Tm (LOC_OS04G57630-cb004)	thermal shift delta Tm (LOC_OS05G07850-cb002)	thermal shift delta Tm (LOC_OS05G16824-cb004)	thermal shift delta Tm (LOC_OS05G28520-cb001)	thermal shift delta Tm (LOC_OS05G30820-cb001)	thermal shift delta Tm (LOC_OS05G43570-cb004)	thermal shift delta Tm (LOC_OS06G16330-cb003)	thermal shift delta Tm (LOC_OS06G22820-cb001)	thermal shift delta Tm (LOC_OS07G06570-cb004)	thermal shift delta Tm (LOC_OS07G07230-cb001)
CC1(C)C=Cc2c(ccc3c2OC[C@@H](c2ccc(O)cc2O)C3)O1 [Glabridin]	0.75 °C	1.39 °C	7.49 °C	0.24 °C	-0.16 °C	0.51 °C	0.92 °C	0.89 °C	0.51 °C	-0.99 °C
CCc1cnn2c(NCc3ccc[n+]([O-])c3)cc(N3CCCC[C@H]3CCO)nc12	-0.16 °C	2 °C	-0.11 °C	0.17 °C	0.37 °C	0.19 °C	-0.11 °C	0.41 °C	0.51 °C	0.3 °C
CC#CC(=O)Nc1ccc2ncnc(Nc3cccc(Br)c3)c2c1	1.19 °C	9.9 °C	-2.35 °C	0.85 °C	0.66 °C	0.95 °C	3.13 °C	0.56 °C	1.04 °C	0.05 °C
CONC(=O)c1ccccc1Nc1cc(Nc2cc(C)nn2C(C)C)ncc1Cl	0.41 °C	5.58 °C	8.82 °C	0.25 °C	0.17 °C	0.39 °C	6.46 °C	0.47 °C	1.77 °C	0.55 °C
NC(=O)c1cnc(N[C@@H]2CCCC[C@@H]2N)nc1Nc1cccc(-n2nccn2)c1	0.91 °C	6.88 °C	6.77 °C	-0.14 °C	2.09 °C	0.39 °C	5.31 °C	0.77 °C	1.27 °C	0.71 °C
